Assay results from PubChem BioAssay (NCI).
This is part of a sample that, as a whole, favours compounds with a hit. Of some 83,000 tested, about 20% had one in any assay.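 Single-concentration screen, 48 h exposure, 96-well plates. Endpoint: percent growth. Below 10 = active.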 The source made the active and inactive calls.

Experiments:
Experiment in all cases: NCI-60 one-dose screen, 48 h (100 = growth as untreated, 0 = no growth, -100 = all killed)
Conditions in all cases: 10 µM unless noted
[1] = test system: SR leukemia
[2] = test system: RPMI-8226 leukemia
[3] = test system: OVCAR-8 ovarian
[4] = test system: OVCAR-5 ovarian
[5] = test system: OVCAR-4 ovarian
[6] = test system: SK-OV-3 ovarian
[7] = test system: IGROV1 ovarian
[8] = test system: OVCAR-3 ovarian
[9] = test system: HS 578T breast
[10] = test system: NCI/ADR-RES ovarian

Measured: growth

CC(=O)c1c(C)[nH]c(-c2nc3ccc(N4CCN(C)CC4)cc3[nH]2)c1-c1ccc2c(c1)OCCO2
inactive: [1] 46.2% | [3] 48.2% | [4] 46.4% | [5] 43% | [6] 28.7% | [7] 23% | [8] 46% | [9] 30.1% | [10] 53%
active: [2] 7.78%

Nc1nc2c(c(=O)[nH]1)C(c1ccc3c(c1)OCO3)C=C(C(=O)O)N2 (stereo not given)
inactive: [1] 103% | [2] 129% | [3] 106% | [4] 114% | [5] 103% | [6] 118% | [7] 111% | [8] 123% | [9] 106% | [10] 109%

COc1ccc(/C(=C\c2ccc3c(c2)OCO3)C(=O)Nc2nc3ccccc3s2)cc1OC
inactive: [1] 69.8% | [2] 78.2% | [3] 86.8% | [4] 93.7% | [5] 92.2% | [6] 102% | [7] 101% | [8] 97% | [9] 95% | [10] 98.1%

O=Cc1nc2ccccc2[nH]1
inactive: [1] 83% | [2] 96.9% | [3] 100% | [4] 104% | [5] 110% | [6] 94.2% | [7] 107% | [8] 111% | [9] 95.4% | [10] 106%

C=C(C)[C@@H]1CC[C@]2(C)[C@H](CC[C@@H]3[C@H]4[C@H]5OC[C@@]4(CCC5(C)C)CC[C@]32C)[C@@]1(C)CCCN
active: [1] -0.922% | [2] 1.46%
inactive: [3] 57.8% | [4] 50.6% | [5] 70.2% | [6] 104% | [7] 54.3% | [8] 76.6% | [9] 109% | [10] 73.8%

COc1ccc(-c2nc(Nc3ccc(-c4nc5ccccc5[nH]4)cc3)nc(N3CCOCC3)n2)cc1
active: [1] 6.01% | [2] -13.8% | [8] 5.15% | [9] -11.9%
inactive: [3] 39.2% | [4] 66.3% | [5] 59.8% | [6] 19.6% | [7] 33.7% | [10] 34.2%

COc1ccc(C2c3ccccc3NC(=O)N2C2CCN(C)CC2)c(OC)c1 (stereo not given)
inactive: [1] 41.4% | [2] 113% | [3] 104% | [4] 88.4% | [5] 105% | [6] 101% | [7] 94.3% | [8] 110% | [9] 92% | [10] 103%

C[C@@H](C(=O)O)c1ccc2c3cc(Cl)ccc3n(Cc3cc(=O)oc4ccc(Cl)cc34)c2c1
inactive: [1] 94.7% | [2] 109% | [3] 105% | [4] 97.3% | [5] 98.9% | [6] 96.9% | [7] 74.2% | [8] 98.7% | [9] 101% | [10] 98.3%

Clc1cc(Cl)cc(Nc2ccc3c(OCCCN4CCOCC4)cccc3n2)c1
active: [1] 6.22%
inactive: [2] 11.1% | [3] 81.8% | [4] 49.3% | [5] 65.3% | [6] 75.8% | [7] 72.9% | [8] 64.8% | [9] 35.9% | [10] 60.9%

COC(=O)[C@]12CC[C@@H](C)[C@H](C)[C@@H]1C1=CC[C@@H]3[C@@]4(C)C[C@@H](O)[C@H](O)[C@@](C)(CO)C4=CC[C@@]3(C)[C@]1(C)CC2
active: [1] -24.8% | [2] -15.2% | [3] -22.9% | [4] -66% | [5] -55.5% | [6] -5.82% | [7] -40% | [8] -61.8% | [9] -35.1% | [10] -45.6%

O=S(=O)(NCCCNc1cc(-c2cn(-c3ccccc3)nc2-c2cccc(O)c2)ccn1)c1ccc(F)cc1
inactive: [2] 21.4% | [3] 23.4% | [4] 65.5% | [5] 35.7% | [6] 49% | [7] 40.6% | [8] 45.8% | [9] 24.3% | [10] 25.9%
active: [1] 6.17%

Cc1cc(N2CCOCC2)nc(N(CCCNc2ccnc3cc(Cl)ccc23)Cc2ccco2)n1
active: [1] -11.4% | [8] 2.02%
inactive: [2] 19.4% | [3] 46.3% | [4] 38.9% | [5] 50.4% | [6] 50.1% | [7] 10.9% | [9] 69.5% | [10] 12.1%

COc1cccc(-c2nn(-c3ccccc3)cc2-c2ccnc(NCCCO)c2)c1
inactive: [2] 28.3% | [3] 46% | [4] 92% | [5] 55.1% | [6] 45% | [7] 58.8% | [8] 25.9% | [9] 35.7%
active: [1] 5.71% | [10] 7.32%

C=COCCCCCCCCCCCCCCCCCC
inactive: [1] 94.6% | [2] 115% | [3] 96.5% | [4] 106% | [5] 109% | [6] 103% | [7] 118% | [8] 92.6% | [9] 89.3% | [10] 98.9%

Cc1cccc(C)c1NC(=O)CSC(=S)N1CCN(CCOCCO)CC1
inactive: [1] 102% | [2] 108% | [3] 106% | [4] 96.9% | [5] 102% | [6] 110% | [7] 96.5% | [8] 102% | [9] 104% | [10] 99.5%

COC(=O)CCCCCn1c2ccccc2c2c3c(c4c5ccccc5[nH]c4c21)C(=O)N(O)C3=O
inactive: [1] 11.3% | [2] 22.4% | [3] 31.2% | [4] 86.6% | [5] 57.5% | [6] 70.2% | [7] 19.5% | [8] 33.2% | [9] 84.5% | [10] 23.1%

O=C(O[C@@H]1Cc2c(O)cc(O)cc2O[C@@H]1c1cc(O)c(O)c(O)c1)c1cc(O)c2c(c1)OCO2
inactive: [1] 72.1% | [2] 99.8% | [3] 103% | [4] 97% | [5] 99.8% | [6] 103% | [7] 107% | [8] 106% | [9] 98.1% | [10] 97.5%

Cc1cc(Cl)nc(N(CCNc2ccnc3cc(Cl)ccc23)Cc2ccco2)n1
active: [1] -3.12% | [2] -30.7% | [8] -41.2%
inactive: [3] 45.3% | [4] 80.5% | [5] 53.1% | [6] 123% | [7] 38.3% | [9] 79.2% | [10] 44.5%

Cc1nn(-c2ccc(Br)cc2)c2nc3[nH]c(=O)[nH]c(=O)c3nc12
inactive: [1] 114% | [2] 121% | [3] 111% | [4] 112% | [5] 103% | [6] 110% | [7] 107% | [8] 117% | [9] 104% | [10] 107%

O=[N+]([O-])c1ccc(N/N=C(\C(=N/Nc2ccc([N+](=O)[O-])cc2[N+](=O)[O-])c2ccccc2)c2ccccc2)c([N+](=O)[O-])c1
active: [1] -1.67% | [5] 5.4%
inactive: [2] 93.3% | [3] 87.6% | [4] 98.4% | [6] 106% | [7] 92.3% | [8] 84% | [9] 74.4% | [10] 90.4%

CC1(C)CC[C@]2(C(=O)NCCNCCN)CC[C@]3(C)C(=CC[C@@H]4[C@@]5(C)CCC(=O)C(C)(C)[C@@H]5CC[C@]43C)[C@@H]2C1
active: [1] -45.6% | [2] -19.9% | [8] -27.2%
inactive: [3] 21.4% | [4] 106% | [5] 65.3% | [6] 89.9% | [7] 23.8% | [9] 79% | [10] 93.2%

Cn1cc(-c2csc(-c3cn(CCCN4CCCCC4)c4ccc(F)cc34)n2)c2cccnc21
inactive: [1] 65.9% | [2] 69.2% | [3] 95.3% | [4] 91.8% | [5] 92.8% | [6] 99.3% | [7] 85.2% | [8] 93.2% | [9] 82.5% | [10] 89.5%

COc1cnc2c(c1)C(=O)c1c-2n(CCCN2CCN(CCO)CC2)c(=O)c2cc([N+](=O)[O-])ccc12
inactive: [2] 44.6% | [3] 52.5% | [4] 132% | [5] 79.4% | [6] 54.8% | [7] 74.2% | [8] 84.4% | [9] 84.9% | [10] 111%
active: [1] -12.5%

CC(=O)n1c(/C(C#N)=C/c2ccc(N(C)C)cc2)cc2ccccc21
active: [8] 8.84%
inactive: [1] 26.8% | [2] 16.2% | [3] 40.3% | [4] 60.7% | [5] 76.8% | [6] 34.8% | [7] 40.3% | [9] 11.9% | [10] 16.7%

COc1ccc2c(c1)C(Br)=C(CCO)C2c1ccccc1 (stereo not given)
inactive: [1] 112% | [2] 40.7% | [3] 86.1% | [4] 78% | [5] 87.3% | [6] 78.1% | [7] 83.5% | [8] 26% | [9] 35.7% | [10] 65.1%

C[C@]12CC[C@@H]3c4ccc(O)cc4CC[C@H]3[C@@H]1C[C@H](O)[C@@H]2O
inactive: [1] 99.2% | [2] 98.6% | [3] 103% | [4] 85.5% | [5] 99.8% | [6] 120% | [7] 98% | [8] 90.3% | [9] 86.6% | [10] 102%
